# High-throughput results deposited in PubChem BioAssay by The Scripps Research Institute Molecular Screening Center.
# Rows were chosen to be rich in hits. Some 3.5% of all compounds tested hit in one or more screens of this group.
# GPR151 ag: human GPR151 activation | Q8TDV0 | PathHunter beta-arrestin GPR151 cells, luminescence | activation, % at 11.2 µM | 650,000 compounds, 1% hits | AID 1508602; in the data active means activation above about 4.9%;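 further: 0% = median of compound wells and 100% = cells with positive control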
# Target sequence (Q8TDV0 whole entry, looked up): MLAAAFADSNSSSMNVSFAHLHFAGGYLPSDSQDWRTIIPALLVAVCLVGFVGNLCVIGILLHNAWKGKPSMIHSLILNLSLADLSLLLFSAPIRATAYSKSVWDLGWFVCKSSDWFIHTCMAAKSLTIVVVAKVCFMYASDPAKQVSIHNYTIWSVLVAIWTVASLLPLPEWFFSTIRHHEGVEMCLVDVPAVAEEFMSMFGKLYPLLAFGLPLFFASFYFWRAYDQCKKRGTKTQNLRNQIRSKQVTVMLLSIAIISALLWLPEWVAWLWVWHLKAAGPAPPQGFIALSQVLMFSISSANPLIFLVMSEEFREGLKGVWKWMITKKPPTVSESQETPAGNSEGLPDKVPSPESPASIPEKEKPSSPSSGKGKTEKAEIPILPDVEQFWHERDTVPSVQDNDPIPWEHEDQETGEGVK
# TEAD-YAP block: TEAD-YAP interaction inhibition. HEK-TIYL cells, TEAD-Gal4/YAP UAS-luciferase luminescence. inhibition, % at 9.12 µM. 640,000 compounds, 1.4% hits; in the data active means inhibition above about 32%;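 further: 0% = median of test compound wells and 100% = reference inhibitor wells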
# FBW7 activator: activators of human E3 ligase FBW7. Q969H0. 650,000 compounds, 0.13% hits. normalized activity (activation), % at 26.1 µM. AlphaScreen FBW7–phospho-cyclin E peptide binding, activator screen. AID 1259310; in the data active means normalized activity above about 1.9%;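 further: purified mutant Fbw7 with reduced substrate affinity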
# MITF inh: inhibitors of human MITF | O75030 | AlphaScreen MITF homodimerization, bead proximity signal | inhibition, % at 2.6 µM | 650,000 compounds, 0.91% hits | AID 1259374; in the data active means inhibition above about 50%;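 further: 0% = vehicle wells with protein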
# MITF inh conf: confirmation of human MITF inhibitors; shares compounds with MITF inh; 4,700 compounds, 16% hits; inhibition, % at 2.6 µM; AlphaScreen MITF homodimerization, biotin/His-MITF beads;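 active means inhibition above a cutoff derived from the DMSO control wells, cut at about 28% in these data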;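 further: 0% = MITF dimer wells with DMSO only; inhibitors lower the bead chemiluminescence by keeping MITF from dimerizing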
# AS interf DR: optically interferes with AlphaScreen signal in dose response. shares compounds with MITF inh. AlphaScreen optical interference counterscreen, cell-free. IC50, µM. 480 compounds, 6% hits. AID 1259373; call rule not given here
# AS interf ctr: AlphaScreen optical interference, counter-screen. AID 1259376. 4,700 compounds, 7.6% hits. inhibition, % at 2.6 µM. shares compounds with MITF inh. LysRS AlphaScreen counterscreen, signal interference, triplicate;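 active means inhibition above a cutoff derived from the DMSO control wells, cut at about 30% in these data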
# An asterisk follows results filed as active; nt = not tested or not shown.
SMILES,GPR151 ag,TEAD-YAP block,FBW7 activator,MITF inh,MITF inh conf,AS interf ctr,others
COC(=O)c1cccc(NC(=O)COc2cc(C)ccc2C(C)(C)C)c1,0.5,1.6,0.4,14.3,nt,nt,
Cc1nc2sccn2c1C(=O)Nc1cccc(Oc2ccccc2)c1,-1.3,-4.0,0.2,9.9,nt,nt,
Cc1cc(C)cc(NC(=S)N2CCC(C(N)=O)CC2)c1,0.2,12.0,0.5,5.5,nt,nt,
CCc1ccc(OCC(=O)N/N=C/c2ccccc2O)cc1,0.0,-1.0,0.1,-19.8,nt,nt,
CN(C)CCNc1ncnc2sccc12,0.4,-3.1,-0.2,86.0*,0.4,6.9,
COCCCNCCCOc1ccc(OCc2ccccc2)cc1,0.4,-10.9,-0.1,54.3*,6.0,15.8,
O=C(Nc1c2c(nn1-c1ccc([N+](=O)[O-])cc1)CSC2)c1ccc(F)cc1,0.5,0.2,0.3,17.6,nt,nt,
COc1cc(Cl)c(C)cc1NC(=O)c1nc(-c2ccncc2)no1,0.4,4.0,-0.1,-2.3,nt,nt,
O=C(NCCN1CCOCC1)c1cccc(CN(C(=O)c2nc3ccc(-c4cn[nH]c4)cc3s2)C2CC2)c1,1.0,15.3,1.7,65.8*,72.7*,5.9,AS interf DR=>6.48
NC(=O)COC(=O)c1oc2ccccc2c1COc1ccccc1,-1.3,11.3,0.7,64.0*,15.9,19.8,
Cc1nnc2sc(SCC(=O)Nc3cccc([N+](=O)[O-])c3)nn2c1=O,-0.1,0.9,0.0,28.1,nt,nt,
Cc1occc1C(=O)N/N=C/C=C/c1ccco1,-0.4,-60.3,-0.2,80.0*,44.1*,-17.2,AS interf DR=>6.48
O=C(N/N=C\c1ccccn1)c1ccccn1,-1.9,-44.0,-0.7,54.2*,27.9*,82.4*,
COc1cccc(CN2CCN(Cc3cc(OC)c(OC)c(OC)c3)CC2)c1OC,-0.8,4.2,0.0,61.9*,-11.7,-2.5,
O=C(c1ccco1)N1CCN(Cc2ccccc2Br)CC1,0.2,-40.2,-0.4,60.4*,6.5,13.8,
O=C(Nc1ccc(Oc2ccccc2)cc1)c1cnc(-c2cccs2)s1,0.6,-3.3,0.3,53.4*,22.5,-3.5,
Cc1ccc(C(NC(=O)/C=C\c2ccc3c(c2)OCO3)C(=O)Nc2ccc3c(c2)OCO3)cc1 (stereo unspecified),1.5,11.8,0.0,67.9*,-21.5,-0.3,
CC(C)=CC(=O)Nc1nnc(Cc2ccccc2)s1,-0.8,-3.3,-0.4,84.1*,11.2,14.3,
COc1cccc(CN2CCN(S(=O)(=O)Cc3ccccc3)CC2)c1,-0.2,1.0,0.4,68.2*,4.3,14.4,
O=S(=O)(c1ccc(F)cc1)N1CCN(Cc2ccncc2)CC1,-0.5,0.5,-0.5,73.0*,13.3,19.0,
Clc1ccccc1CN1CCN(C2CCCC2)CC1,-0.9,4.7,-0.1,73.6*,19.2,16.2,
COc1ccc(CN2CCN(Cc3ccncc3)CC2)cc1,-1.3,11.2,-0.3,57.1*,-2.7,10.6,
NC(=O)c1ncsc1Nc1ccnc(Nc2ccc(N3CCOCC3)cc2)c1,2.7,21.4,-0.2,20.2,nt,nt,
CCc1ccccc1NC(=O)C(=O)NCCc1ccc(F)cc1,-0.9,-2.5,0.1,-3.0,nt,nt,
O=S(=O)(c1ccc(F)cc1)N1CCN(C2CCCC2)CC1,2.8,-1.9,0.0,37.4,nt,nt,
SMILES,GPR151 ag,TEAD-YAP block,FBW7 activator,MITF inh,MITF inh conf,AS interf ctr,others
Cc1nnc2n1NC(c1ccc(Cl)cc1)=CS2,1.6,22.9,-0.2,-3.5,nt,nt,
CCOc1ccc(S(=O)(=O)NC2CC2)cc1,2.9,4.9,0.2,7.3,nt,nt,
CCCCN(C)CCCNC(=O)CSCc1ccccc1Cl,-0.8,4.3,0.0,76.1*,-1.8,-1.3,
CS(=O)(=O)Oc1ccc(C(=O)/C=C/c2ccc3c(c2)OCO3)cc1,-1.3,-1.8,0.9,-3.1,nt,nt,
COC(=O)c1ccccc1N=C/C(C(=O)C(F)(F)F)=C(\O)c1cccs1,-1.3,-15.9,0.2,5.2,nt,nt,
O=C(Cn1c(=S)[nH]c2ccccc2c1=O)N1CCCC1,0.9,-0.1,-0.1,-3.9,nt,nt,
c1ccc(-n2cnc3c(Nc4ccc(N5CCOCC5)cc4)nc(Nc4ccc5ncccc5c4)nc32)cc1,0.8,3.6,-0.4,-1.0,nt,nt,
CCOc1ccc(CN2CCN(S(=O)(=O)c3ccc(OC)cc3)CC2)cc1,-1.1,7.9,0.2,57.3*,-4.0,-1.4,
CCn1c2ccccc2c2cc(CN3CCN(Cc4ccccc4C(F)(F)F)CC3)ccc21,-1.7,4.5,-0.1,70.0*,14.5,17.4,
COc1ccc(C(=O)NC2(C(F)(F)F)NC(=O)N(CCc3ccccc3)C2=O)cc1 (stereo unspecified),0.5,1.2,0.3,3.2,nt,nt,
CCC(C)c1ccccc1OCCCCN1CCNCC1 (stereo unspecified),-0.8,-4.2,0.2,70.0*,-15.3,-2.8,
CCOc1ccc(NC(=O)COC(=O)c2cc(=O)c3ccccc3o2)cc1,-0.5,13.7,0.0,2.0,nt,nt,
O=C1CCCN1CCCNc1nc2ncnc(Nc3ccccc3)c2[nH]1,-2.1,-4.2,-0.1,-10.2,nt,nt,
O=C(CNCCc1ccc(Cl)cc1)Nc1ccccc1N1CCOCC1,-0.4,-12.7,-0.1,64.8*,-0.9,18.2,
O=C1CSC(=S)N1CCCCCCN1C(=O)CSC1=S,-0.4,-4.6,-0.2,-17.0,nt,nt,
Cc1ccc(Nc2nc(NCCN3CCOCC3)nc3nccnc23)cc1C,-2.1,-8.5,0.6,61.3*,-6.8,-4.1,
COc1ccc(C(=O)NC2CCCCC2)cc1S(=O)(=O)N1CCC(C)CC1,0.1,0.5,-0.2,66.5*,10.4,13.2,
COc1cc(C(=O)Nc2c(C)cccc2C(C)C)c(Br)c(OC)c1OC,-0.4,5.8,-0.1,-5.3,nt,nt,
O=C(COC(=O)COc1ccc(Cl)cc1)NCc1ccco1,0.7,0.1,-0.3,52.4*,56.3*,-5.6,AS interf DR=>7.21
C=CCc1ccccc1OCCOCCN1CCOCC1,2.6,-1.8,0.1,72.3*,10.5,16.9,
CN1CCC(NCc2ccc(F)cc2)CC1,3.4,-14.8,0.1,57.3*,-2.5,-3.3,
CCCOC(=O)c1cccc(NC(=O)COc2ccccc2OC)c1,1.0,-5.5,0.3,-6.8,nt,nt,
O=C(Nc1cnn(-c2cccc(C(=O)Nc3cccc(Cn4cncn4)c3)c2)c1)Nc1ccccc1Cl,-1.5,4.9,0.4,9.6,nt,nt,
O=[N+]([O-])c1cccc(P(=O)(c2cccc([N+](=O)[O-])c2)N2CCOCC2)c1,0.4,-4.0,-0.1,50.8*,-6.0,-4.7,
Cc1onc(-c2ccccc2)c1C(=O)NCCCN(C)C,-1.2,6.7,0.7,1.5,nt,nt,
COc1cc(OC)cc(C(=O)N2CCN(Cc3ccc(F)cc3)CC2)c1,0.6,-5.4,0.0,50.5,nt,nt,
Cc1cccc(NCc2ccncc2)c1,-0.9,4.6,-0.1,77.0*,21.2,20.1,
